Reference: PubChem BioAssay (NCATS)
Inconclusive results are not listed. Active and inactive are the calls of the source. Calls follow the shape of the dose curve; as a rule, active = well fitted curve in the direction sought with a large enough effect; inconclusive = small, poorly fitted or top-dose-only effect, or another doubt; inactive = no such curve, though single readings can be large; an effect the other way counts as inactive or inconclusive.

Columns and labels:
[1] = MCF7 Cancer Cell Toxicity qHTS against the NCATS CANVASS Library (AID 1347369); details: MCF7 viability, ATP luminescence (CellTiter-Glo), 72 h; series mostly up to 46 µM
Method in brief: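 MCF7, 500 cells/well; cpds 11-pt qHTS; 72 hr, 37C/5% CO2; CellTiterGlo ATP luminescence.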

[2] = qHTS for ATAD5 Antagonist screened against the NCATS CANVASS Library (AID 1347370); details: HEK293T-ATAD5-luc, 5-FUrd stimulated, luminescence, 16 h; series mostly up to 46.1 µM;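 also: HEK293T cells carrying an ATAD5 luciferase reporter co-treated with 10 µM 5-fluorouridine; nearly all actives have a fitted effect of over 65% in size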
Method in brief: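 HEK293T cells with stably integrated ATAD5-luciferase reporter, 2000/well, 5 h attachment; compounds plus 10 µM 5-fluorouridine, 16 h at 37 °C. Luciferase luminescence read, with CellTiter-Fluor viability read first.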

[3] = J3T Cancer Cell Toxicity qHTS against the NCATS CANVASS Library (AID 1347371); details: J3T dog glioma viability, ATP luminescence, 72 h; series mostly up to 46.1 µM;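 also: J3T is a canine glioma cancer cell line seeded at 500 cells per well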
Method in brief: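 Cells plated at 500 per well, compounds pin-transferred, plates incubated 72 hr at 37C, then CellTiterGlo added and luminescence read to measure ATP content.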

[4] = target: Nuclear receptor subfamily 1 group I member 3 (Homo sapiens) (UniProt Q14994); assay: qHTS for Constitutive Androstane Receptor (CAR) Antagonist screened against the NCATS CANVASS Library (AID 1347372); details: HepG2-hCAR-CYP2B6 luciferase, CITCO-stimulated antagonist mode; series mostly up to 46.1 µM;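 also: cells stimulated with 50 nM CITCO agonist so inhibition reflects antagonism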
Method in brief: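 HepG2 cells stably carrying hCAR and a CYP2B6-2.2kb luciferase reporter were exposed to compounds plus 50 nM CITCO for 24hr at 37C. CAR activity was read by ONE-Glo luminescence, with viability measured first by CellTiter-Fluor.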

[5] = target: Nuclear receptor subfamily 1 group I member 3 (Homo sapiens) (UniProt Q14994); assay: qHTS for Constitutive Androstane Receptor (CAR) Agonist screened against the NCATS CANVASS Library (AID 1347373); details: HepG2-hCAR-CYP2B6 luciferase reporter, ONE-Glo luminescence; series mostly up to 46.1 µM;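 also: every well also contained 1.5 µM PK11195 alongside the test compound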
Method in brief: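 HepG2-hCAR-CYP2B6 cells, 2500/well, attached 4hr; cpd + PK11195 1.5uM final; 24hr 37C 5% CO2. CellTiter-Fluor viability read, then ONE-Glo luminescence for CAR activation.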

[6] = 10-beta competent E. coli microbial cell viability qHTS against the NCATS CANVASS Library (AID 1347376); details: E. coli 10-beta viability, BacTiter-Glo ATP luminescence, overnight; series mostly up to 46.1 µM
Method in brief: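 E. coli 10-beta, 0.2 OD; cpds 11-pt; o/n 37C, 5% CO2; BacTiter-Glo 20 min RT; luminescence (ATP) = viable cells. Daunomycin ctrl.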

[7] = DH5-alpha competent E. coli microbial cell viability qHTS against the NCATS CANVASS Library (AID 1347377); details: BacTiter-Glo ATP luminescence, overnight; at 46.1 µM (top of the series)
Method in brief: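 qHTS, 11-pt; E. coli DH5-alpha, 0.2 OD; o/n 37C/5% CO2; BacTiter-Glo, 20 min RT; luminescence.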

[8] = qHTS for H2AX Agonists against the NCATS CANVASS Library (AID 1347378); details: CHO-K1 H2AX phosphorylation, HTRF TR-FRET, 3 h; series mostly up to 76.9 µM
Method in brief: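 CHO-K1 cells were plated overnight at 37C, then exposed to compounds (concentration series, 0.76% DMSO final) for 3 hr at 37C. Lysates received Eu-cryptate anti-pH2AX (S139) and d2 anti-H2AX antibodies; after 24 hr at room temperature, TR-FRET 665/620 nm ratio was read.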

[9] = qHTS for Inflammasome Signaling Inhibitors: IL-1-beta AlphaLISA screen against the NCATS CANVASS Library (AID 1347379); details: THP-1 LPS/ATP, IL-1B AlphaLISA secretion, 16 h; at 57.5 µM (top of the series);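 also: human THP-1 cells primed with LPS then triggered with ATP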
Method in brief: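 THP-1 cells pretreated 1 hr with compound (up to 57.5 uM final), then stimulated with LPS (250 ng/mL final) and ATP (1.25 mM final). Secreted IL-1B measured by AlphaLISA after 16 hr; glyburide as positive control.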

[10] = qHTS for Antimalaria activity screened against the NCATS CANVASS Library (AID 1347380);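 also: Plasmodium falciparum strain Dd2 asexual parasites grown in red blood cells; nearly all actives have a fitted effect of over 40% in size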; details: P. falciparum Dd2 growth, SYBR Green fluorescence, 72 h; series mostly up to 28.7 µM
Method in brief: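 Dd2 strain, infected erythrocytes 2.5% Hct final / 0.3% parasitemia. 11-pt qHTS titration, 72 h, 37C, 5% O2, 5% CO2. Lysis buffer + SYBR Green, 18 h, fluorescence 485/535 nm.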

[11] = Inflammasome Signaling qHTS Counterscreen: IL-1-beta AlphaLISA counterscreen against the NCATS CANVASS Library (AID 1347381); details: Purified IL-1beta AlphaLISA signal interference counterscreen; series mostly up to 57.5 µM;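 also: cell-free check with purified IL-1β in medium and no THP-1 cells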
Method in brief: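 Cell-free interference check: compounds added to medium spiked with 4 pg purified IL-1β. Anti-IL-1β acceptor beads (6 ug/mL) with 0.6 nM biotinylated antibody added for 1 h at RT, then streptavidin donor beads (24 ug/mL) for 30 min in the dark. AlphaLISA read at 680/615 nm.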

[12] = Cytotoxicity qHTS for assessment of Hepg2 cells membrane integrity screened against the NCATS CANVASS Library (AID 1347387); details: HepG2 LDH release (CytoTox-ONE) fluorescence, 5 h; series mostly up to 46.1 µM
Method in brief: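 qHTS, 11-pt conc. series, 0.59 nM - 46 uM final; HepG2 2000 cells/well, overnight attachment; 5 hr compound exposure 37C/5% CO2; CytoTox-ONE, 10 min RT; fluorescence ex560/em590 = LDH from damaged membranes.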

[13] = qHTS for Activators of p53 Stress Response Pathway screened against the NCATS CANVASS Library (AID 1347388); details: p53RE-bla HCT-116, beta-lactamase reporter, 16 h; series mostly up to 46.1 µM
Method in brief: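 p53RE-bla HCT-116 cells (4000/well) were plated 5 h at 37C, exposed to compounds for 16 h at 37C over an 11-point concentration series, then loaded with CCF4 for 2 h at room temperature; 460/530 nm emission ratio read.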

[14] = qHTS assay for small molecule disruptors of mitochondrial membrane potential screened against the NCATS CANVASS Library (AID 1347389); details: HepG2 mitochondrial membrane potential, m-MPI red/green ratio, 1.5 h; series mostly up to 46.1 µM; also: nearly all actives have a fitted effect of over 60% in size
Method in brief: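 HepG2, 2,000 cells/well, attached overnight; compound 1 hr, 37C, 5% CO2; Mito-MPS dye 30 min, 37C; fluorescence 535 nm (monomer) and 590 nm (aggregate); decreased 590/535 ratio = depolarization.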

[15] = Secretion counterscreen for inhibitors of the SERCaMP assay screened against the NCATS CANVASS Library (AID 1347390); details: SH-SY5Y constitutive GLuc secretion, luminescence, 20 h; series mostly up to 76.6 µM;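 also: light from luciferase secreted into medium read as a measure of general secretion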
Method in brief: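 SH-SY5Y cells expressing constitutively secreted GLuc, 1000 cells/well, attached 4 h at 37C, then exposed to compounds (0.001 - 77 uM, 11-pnt series) for 20 h. Coelenterazine added; luminescence read to flag secretory-pathway interferers.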

[16] = qHTS for activators of Nrf2/ARE signaling pathway screened against the NCATS CANVASS Library (AID 1347391); details: ARE-bla HepG2, beta-lactamase reporter, 16 h; series mostly up to 46.1 µM; also: nearly all actives have a fitted effect of over 60% in size
Method in brief: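 Plate ARE-bla HepG2 cells at 2000/well and let them settle 5 h. Pin-transfer compounds in DMSO, incubate 16 h at 37C. Load CCF4 for 2 h at room temperature and read blue/green fluorescence.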

[17] = qHTS for activators of dead-cell proteases activity screened against the NCATS CANVASS Library (AID 1347392); details: HepG2 cytotoxicity, dead-cell protease luminescence, 5 h; series mostly up to 46.1 µM;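 also: luminescence from protease leaking out of membrane-damaged cells cleaving impermeant substrate; rising signal means more cytotoxicity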
Method in brief: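 HepG2 cells (2000/well) attached 18 h at 37C, then exposed 5 h to compounds (11-point qHTS). Dead-cell protease activity read as luminescence from cell-impermeant AAF-aminoluciferin substrate after 15 min at room temperature.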

[18] = qHTS for inhibitors of ER calcium dysfunction: SERCaMP assay screened against the NCATS CANVASS Library (AID 1347393); details: SH-SY5Y GLuc-SERCaMP (Gaussia luciferase released on ER calcium loss) secretion, thapsigargin, luminescence; series mostly up to 76.6 µM;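 also: lower secreted reporter signal means inhibitor of ER calcium depletion; nearly all actives have a fitted effect of over 40% in size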
Method in brief: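 qHTS in SH-SY5Y reporter cells: 16 h compound pretreatment, 4 h thapsigargin, then secreted Gaussia luciferase measured by luminescence.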

[19] = Vero-766 cells viability qHTS against the NCATS CANVASS Library: Counterscreen for Zika virus inhibition assay (AID 1347394); details: Vero 766 viability, CellTiter-Glo luminescence, 72 h; series mostly up to 46.1 µM; also: nearly all actives have a fitted effect of over 60% in size
Method in brief: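 Uninfected Vero 766 (African green monkey) cells, 1000/well, attached overnight, then exposed 72 h at 37C to compounds (11-point qHTS). Viability read by CellTiter-Glo luminescence; media-only wells served as 100% inhibition.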

[20] = qHTS for inhibitors of Wild type Zika virus screened against the NCATS CANVASS Library (AID 1347396); details: Vero cells, Zika virus CPE, CellTiter-Glo, 72 h; series mostly up to 45.9 µM;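 also: ATP luminescence of surviving cells so rescue from viral cell killing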
Method in brief: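 Using ATP-based luminescence (CellTiter Glo), this screen scores rescue of Vero 766 cells from wild-type Zika killing at 72 h post-infection. Compounds are tested in a concentration series.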

Measured: outcome

Chain of Nuclear receptor subfamily 1 group I member 3 (Homo sapiens) (Q14994 whole entry, looked up): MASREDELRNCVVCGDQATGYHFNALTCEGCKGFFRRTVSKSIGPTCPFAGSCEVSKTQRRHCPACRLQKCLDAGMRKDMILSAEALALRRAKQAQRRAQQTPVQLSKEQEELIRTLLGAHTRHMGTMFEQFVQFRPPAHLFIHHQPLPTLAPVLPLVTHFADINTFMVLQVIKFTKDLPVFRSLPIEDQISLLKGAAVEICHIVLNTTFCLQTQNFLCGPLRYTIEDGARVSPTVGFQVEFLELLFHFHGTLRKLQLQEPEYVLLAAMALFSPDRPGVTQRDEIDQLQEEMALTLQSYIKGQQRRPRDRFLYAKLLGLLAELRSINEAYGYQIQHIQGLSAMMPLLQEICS

COc1ccc2[nH]cc(CCNC(C)=O)c2c1
inactive: all assays above
